The nature of this test: HTS Assay for Allosteric Antagonists of the Human D2 Dopamine Receptor: Hit Validation in Parental Cell Line. The following applies: HEK293 T-REx parental cells, calcium flux, dopamine EC80; series mostly up to 41.8 µM.

Calls of active or inactive are those of the source. The rule behind the calls is not given here.

On to `NCCc1ccc(O)c(O)c1`, for which the outcome was inactive.

The values above are taken from PubChem BioAssay AID624459 (National Center for Advancing Translational Sciences (NCATS), 2012).
